Sampled rows, rich in hits. Any-hit rate of the full collection: about 3.4%.
TEAD-YAP inh: TEAD-YAP interaction inhibition, primary screen, TEAD-YAP interaction inhibitor project, luminescence, HEK-TIYL cells | TEAD-Gal4/YAP UAS-luciferase luminescence | inhibition, % at 9.12 µM | actives 1.4% (n = 640,000) | AID 1259422, 2018; in the data active means inhibition above about 32%
MITF primary: MITF inhibitors, primary screen, biochemical, AlphaScreen, human | Microphthalmia-associated transcription factor (Homo sapiens), O75030 | inhibition, % at 2.6 µM | actives 0.91% (n = 650,000) | AlphaScreen MITF homodimerization, bead proximity signal; in the data active means inhibition above about 50%
FBW7 act: FBW7 E3 ligase activators, primary screen, biochemical, AlphaScreen, human; F-box/WD repeat-containing protein 7 (Homo sapiens), Q969H0; AlphaScreen FBW7–phospho-cyclin E peptide binding, activator screen; normalized activity (activation), % at 26.1 µM; actives 0.13% (n = 650,000); in the data active means normalized activity above about 1.9%;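 further: purified mutant Fbw7 with reduced substrate affinity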
GPR151 activ: activators of human GPR151, primary screen, cell-based, PathHunter beta-arrestin, luminescence; G-protein coupled receptor 151 (Homo sapiens), Q8TDV0; PathHunter beta-arrestin GPR151 cells; activation, % at 11.2 µM; actives 1% (n = 650,000); AID 1508602, 2020; in the data active means activation above about 4.9%
MITF inh conf: MITF inhibitors, retest of hits, confirmation, biochemical, AlphaScreen, triplicate; AID 1259372, 2018; actives 16% (n = 4,700); shares compounds with MITF primary; AlphaScreen MITF homodimerization, biotin/His-MITF beads; inhibition, % at 2.6 µM;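 active means inhibition above a cutoff derived from the DMSO control wells, cut at about 28% in these data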;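 further: inhibitors lower the bead chemiluminescence by keeping MITF from dimerizing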
AS interf DR: AlphaScreen optical interference compounds, dose response, counter-screen, biochemical, HTS; AID 1259373, 2018; actives 6% (n = 480); shares compounds with MITF primary; IC50, µM; AlphaScreen optical interference counterscreen, cell-free; call rule not given here
AlphaScreen intf2: AlphaScreen optical interference compounds, counter-screen for MITF inhibitor project, biochemical, triplicate. LysRS AlphaScreen counterscreen, signal interference. AID 1259376, 2018. actives 7.6% (n = 4,700). shares compounds with MITF primary. inhibition, % at 2.6 µM;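 active means inhibition above a cutoff derived from the DMSO control wells, cut at about 30% in these data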
A number is an active result; . = inactive; / = not tested or not shown.

SMILES	TEAD-YAP inh	MITF primary	FBW7 act	GPR151 activ	MITF inh conf	AlphaScreen intf2	others
CCOC(=O)c1c(NC(=O)c2cc(-c3ccccc3C)nc3ccccc23)sc2c1CCCCCC2	.	68.7	.	.	.	.
O=C(CNCCCO)Nc1ccccc1N1CCCCC1	.	57	.	.	.	.
c1ccc(COc2ccccc2OCCNCCN2CCOCC2)cc1	.	65.6	.	.	.	.
CCOc1ccc2nc(SCC(=O)c3ccc([N+](=O)[O-])cc3)sc2c1	.	.	.	.	/	/
Brc1c(OCCN2CCNCC2)ccc2ccccc12	.	64	.	.	33	.	AS interf DR=.
Brc1ccccc1Cn1cnc2ccccc21	.	.	.	.	/	/
Cc1ccc(NC(=O)c2cccc(C(F)(F)F)c2)c(C(=O)c2ccccc2)c1	.	.	.	.	/	/
COc1ccc(NC(=O)NNC(=O)c2cc(C3CC3)nc3ccccc23)c(OC)c1	.	61	.	.	.	.
CCN(CC)c1nc(Nc2cc(OC)c(OC)c(OC)c2)nc(Nc2cc(OC)c(OC)c(OC)c2)n1	.	.	.	.	/	/
COc1ccccc1NC(=O)c1c(NCc2cccc(F)c2)sc2c1CCCC2	.	.	.	.	/	/
O=C1OC(c2ccccc2)=N/C1=C/c1cc2ccccc2nc1N1CCOCC1	.	56	.	.	.	.
O=S(=O)(Cc1ccccc1)N1CCN(Cc2ccc(Br)cc2)CC1	.	59	.	.	.	.
CCN(C(=O)c1ccccn1)c1nc2c(s1)CCc1oc(C)cc1-2	.	77.2	.	.	36.8	77.3
CC1=C(C(=O)Nc2ccccn2)C(c2cccc([N+](=O)[O-])c2)C2=C(CC(C)(C)CC2=O)N1 (configuration not stated)	.	.	.	.	/	/
CCCCN(C)CC(=O)Nc1cc(N(C)C)nc2ccccc12	.	.	.	.	/	/
C=CCNc1nc(-c2ccc(O)cc2)cs1	.	70	.	.	.	.
CC(=O)N1CCc2cc(Br)cc(S(=O)(=O)N3CCC(Cc4ccccc4)CC3)c21	.	.	.	.	/	/
c1cnc2c(CN3CCCCC3)cccc2c1	.	.	.	.	/	/
CCCCNCCOCCOc1ccc(Cl)cc1	.	80	.	.	.	.
Cc1ccccc1C(=O)Oc1coc(CSc2nnc(NC(=O)C3CC3)s2)cc1=O	.	.	.	.	/	/
COc1cc(CN2CCN(c3ccccc3)CC2)cc([N+](=O)[O-])c1O	.	52	.	.	.	.
O=C(NC(c1ccccc1)c1ccccn1)c1ccc([N+](=O)[O-])cc1 (configuration not stated)	.	.	.	.	/	/
O=[N+]([O-])c1ccccc1S(=O)(=O)N1CCN(Cc2ccsc2)CC1	.	.	.	.	/	/
CCOc1ccccc1CN1CCC(C(=O)NCCN2CCOCC2)CC1	.	52.0	.	.	.	.
CS(=O)(=O)N1CCN(C(=O)Nc2cccc(Cl)c2Cl)CC1	.	.	.	.	/	/
SMILES	TEAD-YAP inh	MITF primary	FBW7 act	GPR151 activ	MITF inh conf	AlphaScreen intf2	others
COCC(=O)N1CCN(Cc2nc3ccccc3[nH]2)CC1	.	57.7	.	.	.	.
CC(C)[C@H]1CN(Cc2ccco2)CCN1Cc1ccco1	.	.	.	.	/	/
CCCCNCCCCOc1ccccc1[N+](=O)[O-]	.	.	.	.	/	/
Cc1[nH]ncc1-c1ccc(NC(=O)[C@@H]2Cc3ccccc3CN2)c(OCCN(C)C)c1	.	67	.	.	.	.
COc1cc(C=Nc2ccc(N(C)C)cc2)cc(I)c1O	.	77	.	.	45	.	AS interf DR=.
COc1ccc(Cn2ccn(CC(N)=O)c(=O)c2=O)cc1	.	.	.	.	/	/
O=C(N/N=C/c1ccc(O)cc1O)c1ccc(NC(=O)c2ccccc2Cl)cc1	.	.	.	.	/	/
O=C(NCC(O)C(=O)N1CCOCC1)c1cccc(Nc2ccc3[nH]ncc3c2)n1 (configuration not stated)	.	57.3	.	.	62.4	.	AS interf DR=.
O=C(CN1CCC(Cn2cnc3ccccc32)CC1)Nc1cccc(F)c1	.	54	.	.	.	.
CCCOc1ccc(N2C(=O)CC(NNC(=O)c3cc(C)nc4ccccc34)C2=O)cc1 (configuration not stated)	.	.	.	.	/	/
Cc1nnc2c3ccccc3nc(-c3ccncc3)n12	.	.	.	.	/	/
